From PubChem BioAssay (Tox21)
Inconclusive results are not listed. Calls of active or inactive are those of the source. Unless noted, the call rests on the fitted dose curve.

Columns and labels:
[1] = Nuclear factor erythroid 2-related factor 2/antioxidant responsive element (Nrf2/ARE) small molecule agonists: qHTS cell viability counter screen in human keratinocytes (AID 1919968; active means well fitted curve in the direction sought with a large enough effect in the repeat runs; an effect the other way counts as inactive or inconclusive; further: nearly all actives have a fitted effect of over 55% in size)
Summary of the method: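 After a 5 h attachment period, ARE-reporter keratinocytes were dosed with compounds in DMSO and then cultured 23 h at 37 C. Cell viability came from CellTiter-Fluor signal read after a further 1 h.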

[2] = Nuclear factor erythroid 2-related factor 2/antioxidant responsive element (Nrf2/ARE) small molecule agonists: luciferase reporter gene qHTS assay in human keratinocytes (AID 1919969); further: nearly all actives have a fitted effect of over 35% in size
[3] = target: Gonadotropin-releasing hormone receptor (Homo sapiens) (UniProt P30968); assay: Human gonadotropin-releasing hormone receptor (GnRHR) small molecule agonists, calcium flux assay in GnRHR-HEK293 cells (AID 1920063); further: nearly all actives have a fitted effect of over 35% in size
Summary of the method: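 We seeded human GnRHR-expressing HEK293 cells for 18 hours, loaded them with calcium dye for an hour at 37 C, added test compounds, and recorded fluorescence intensity kinetically for three minutes.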

[4] = target: KiSS-1 receptor (Homo sapiens) (UniProt Q969F8); assay: Human kisspeptin (KISS1R) small molecule agonists, calcium flux assay in KISS1R-HEK293 cells (AID 1920064; active means well fitted curve in the direction sought with a large enough effect in the repeat runs; an effect the other way counts as inactive or inconclusive)
Summary of the method: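 Kinetic calcium assay, 1 s sampling over 3 min at Ex/Em 480/540, in HEK293 cells engineered with human KISS1R; compounds delivered in DMSO after 1 h dye loading.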

[5] = G protein-coupled receptor (GPCR) small molecule agonists, calcium flux assay: HEK293 wild type cell line counter screen (AID 1920065)
Summary of the method: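 Calcium-sensitive dye, loaded 1 h at 37 C into cells cultured 18 h, reports compound-evoked calcium release as fluorescence (Ex/Em 480/540), measured over 3 min. Agonist mode; 15-point titrations, triplicate.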

[6] = p53 small molecule agonists, cell-based qHTS assay with human liver microsomes (AID 1963577);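 further: p53 response element beta-lactamase reporter cells with liver microsomes plus NADPH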
Summary of the method: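 HLM-supplemented p53RE-bla reporter assay: 16 h compound exposure at 37 C, microsomes and NADPH each 0.5 mg/mL final, read by fluorescence intensity.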

[7] = p53 small molecule agonists, cell-based qHTS assay with rat liver microsomes (AID 1963578)
Summary of the method: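 Quantitative HTS of the Tox21 10K library: p53RE-bla cells, rat liver microsomes plus NADPH at 0.5 mg/mL final each, 16 h at 37 C, beta-lactamase fluorescence detection.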

[8] = p53 small molecule agonists, cell-based qHTS assay with human liver microsomes: qHTS cell viability counter screen (AID 1963579); further: nearly all actives have a fitted effect of over 45% in size
Summary of the method: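 Viability of p53RE-bla cells is measured as CellTiter-Glo luminescence following a 16 h, 37 C incubation with compound, liver microsomes from human donors and NADPH.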

[9] = p53 small molecule agonists, cell-based qHTS assay with rat liver microsomes: qHTS cell viability counter screen (AID 1963580); further: nearly all actives have a fitted effect of over 45% in size
Summary of the method: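 Intracellular ATP, by CellTiter-Glo luminescence, defines viability. HCT-116 p53RE-bla cells, 4,000 per well, were compound-treated in the presence of rat liver microsomes and NADPH for 16 h at 37 C.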

[10] = p53 small molecule agonists, cell-based qHTS assay: qHTS cell viability counter screen (AID 1963581); further: nearly all actives have a fitted effect of over 45% in size
Summary of the method: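 Following 5 h attachment, HCT-116 p53RE-bla cells took up compound for 16 h at 37 C; the reporter was read with B/G FRET substrate (2 h RT), and viability then via CellTiter-Glo ATP luminescence.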

[11] = p53 small molecule agonists, cell-based qHTS assay (AID 1963582; active means well fitted activation curve with a large enough effect in the signal ratio in the repeat runs, not every such curve was filed as active; the % refers to the signal ratio)
Summary of the method: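 In this cell-based concentration-response screen, a p53 response element drives beta-lactamase; cells received DMSO-borne compounds after 5 h culture and were incubated a further 16 h before FRET substrate development.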

[12] = target: 5-hydroxytryptamine receptor 2A (Homo sapiens) (UniProt P28223); assay: 5-hydroxytryptamine receptor 2A (HTR2A) small molecule antagonists, cell-based qHTS assay (AID 1963586); further: nearly all actives have a fitted effect of over 45% in size
Summary of the method: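 Antagonist-mode intracellular calcium assay: DOI (4 nM) added after 5 min compound pre-incubation at room temperature to dye-loaded HTR2A-CHO cells. Fluorescence followed for 3 min, sampled every second.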

[13] = target: 5-hydroxytryptamine receptor 2A (Homo sapiens) (UniProt P28223); assay: 5-hydroxytryptamine receptor 2A (HTR2A) small molecule agonists, cell-based qHTS assay (AID 1963587); further: nearly all actives have a fitted effect of over 30% in size
Summary of the method: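 Kinetic calcium-flux fluorescence (2 min, 1 sec intervals) after compound addition in agonist mode. HTR2A-CHO cells were cultured 18 h, then dye-loaded 1 h at 37 C.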

[14] = target: Muscarinic acetylcholine receptor M1 (Homo sapiens) (UniProt P11229); assay: Cholinergic receptor muscarinic 1 (CHRM1) small molecule antagonists, cell-based qHTS assay (AID 1963588); further: nearly all actives have a fitted effect of over 40% in size
Summary of the method: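 CHRM1-CHO calcium-flux assay, antagonist mode. Cells were seeded 18 h, dye-loaded 1 h at 37 C and given compound for 5 min at RT, then acetylcholine was added at 50nM. FDSS fluorescence was read 3 min; 15 concentrations, three runs.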

[15] = target: Muscarinic acetylcholine receptor M1 (Homo sapiens) (UniProt P11229); assay: Cholinergic receptor muscarinic 1 (CHRM1) small molecule agonists, cell-based qHTS assay (AID 1963589); further: nearly all actives have a fitted effect of over 35% in size
Summary of the method: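 Measures agonist-induced intracellular calcium rise. Stable human CHRM1 CHO line, 1 h dye load at 37 C, compounds from DMSO, kinetic fluorescence read.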

[16] = cAMP Responsive Elements (CRE) small molecule agonists, cell-based qHTS assay (AID 1963590)
Summary of the method: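 A CRE-responsive beta-lactamase reporter in HEK 293T cells was used. Treatment ran 3 h at 37 C; detection used LiveBLAzer B/G FRET substrate for 2 h at room temperature.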

[17] = cAMP Responsive Elements (CRE) small molecule antagonists, cell-based qHTS assay (AID 1963591; active means well fitted inhibition curve with a large enough effect in the signal ratio in the repeat runs, not every such curve was filed as active; the % refers to the signal ratio)
Summary of the method: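 HEK293T cells carrying a CRE-driven beta-lactamase reporter receive compound and NKH477 (0.25 uM final) for 3 h. Fluorescence from LiveBLAzer B/G FRET substrate is read after 2 h at room temperature.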

[18] = target: Beta-2 adrenergic receptor (Homo sapiens) (UniProt P07550); assay: Adrenergic beta2 receptor (ADRB2) small molecule antagonists, cell-based qHTS assay (AID 1963592); further: series mostly up to about 92 µM; nearly all actives have a fitted effect of over 50% in size
Summary of the method: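 Cells (CHO, stable ADRB2 overexpression) incubated 18-20hr at 37C; compounds added from DMSO; agonist mix (1nM isoproterenol, 100uM IBMX, 25uM Ro-20-1724) added; 0.5hr RT; d2-cAMP and anti-cAMP-cryptate added; 1hr RT; 665/615 nm read.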

[19] = target: Beta-2 adrenergic receptor (Homo sapiens) (UniProt P07550); assay: Adrenergic beta2 receptor (ADRB2) small molecule agonists, cell-based qHTS assay (AID 1963593);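 further: CHO cells stably overexpressing human ADRB2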
Summary of the method: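 CHO cells stably over-expressing ADRB2 were plated overnight at 37C, then dosed with compounds plus a stimulation mix containing 100uM IBMX and 25uM Ro-20-1724 for 0.5hr at room temperature. cAMP was measured by HTRF competition, 1hr.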

[20] = target: D(2) dopamine receptor (Homo sapiens) (UniProt P14416); assay: Dopamine D2 receptor (DRD2) small molecule agonists, cell-based qHTS assay (AID 1963594); further: nearly all actives have a fitted effect of over 35% in size
Summary of the method: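 cAMP accumulation in DRD2-HEK293 cells measured by HTRF after 1 h detection; compounds added 10 min before NKH477 (200nM […]) forskolin-analogue stimulation, 30 min at room temperature, with Ro20-1724 present at 0.1 mM final.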
On the % scale 0 is the no-effect control and ±100 the full control effect.

Sequence of Beta-2 adrenergic receptor (Homo sapiens) (P07550 whole entry, looked up): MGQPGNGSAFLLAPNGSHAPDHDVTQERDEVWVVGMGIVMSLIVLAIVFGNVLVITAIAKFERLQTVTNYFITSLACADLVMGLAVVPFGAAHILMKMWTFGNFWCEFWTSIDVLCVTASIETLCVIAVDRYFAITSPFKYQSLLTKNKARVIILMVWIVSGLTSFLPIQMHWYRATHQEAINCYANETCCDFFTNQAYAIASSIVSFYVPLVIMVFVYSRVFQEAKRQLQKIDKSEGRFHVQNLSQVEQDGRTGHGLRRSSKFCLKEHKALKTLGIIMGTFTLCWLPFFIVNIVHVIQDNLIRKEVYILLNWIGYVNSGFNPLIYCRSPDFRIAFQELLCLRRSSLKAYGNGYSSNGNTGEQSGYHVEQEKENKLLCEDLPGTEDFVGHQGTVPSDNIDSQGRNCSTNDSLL
Sequence of Muscarinic acetylcholine receptor M1 (Homo sapiens) (P11229 whole entry, looked up): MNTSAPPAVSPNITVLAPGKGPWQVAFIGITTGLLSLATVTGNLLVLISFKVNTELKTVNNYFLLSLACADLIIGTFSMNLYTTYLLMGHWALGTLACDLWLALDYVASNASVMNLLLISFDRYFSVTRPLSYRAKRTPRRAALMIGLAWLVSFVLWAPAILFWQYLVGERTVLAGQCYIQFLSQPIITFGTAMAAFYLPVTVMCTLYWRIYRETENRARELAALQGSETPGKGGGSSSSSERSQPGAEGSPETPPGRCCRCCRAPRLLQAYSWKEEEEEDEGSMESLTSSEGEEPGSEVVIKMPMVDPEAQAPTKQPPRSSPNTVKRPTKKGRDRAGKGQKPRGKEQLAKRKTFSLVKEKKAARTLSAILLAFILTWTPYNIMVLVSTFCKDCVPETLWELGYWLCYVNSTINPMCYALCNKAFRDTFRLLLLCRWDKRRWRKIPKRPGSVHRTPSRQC
Sequence of 5-hydroxytryptamine receptor 2A (Homo sapiens) (P28223 whole entry, looked up): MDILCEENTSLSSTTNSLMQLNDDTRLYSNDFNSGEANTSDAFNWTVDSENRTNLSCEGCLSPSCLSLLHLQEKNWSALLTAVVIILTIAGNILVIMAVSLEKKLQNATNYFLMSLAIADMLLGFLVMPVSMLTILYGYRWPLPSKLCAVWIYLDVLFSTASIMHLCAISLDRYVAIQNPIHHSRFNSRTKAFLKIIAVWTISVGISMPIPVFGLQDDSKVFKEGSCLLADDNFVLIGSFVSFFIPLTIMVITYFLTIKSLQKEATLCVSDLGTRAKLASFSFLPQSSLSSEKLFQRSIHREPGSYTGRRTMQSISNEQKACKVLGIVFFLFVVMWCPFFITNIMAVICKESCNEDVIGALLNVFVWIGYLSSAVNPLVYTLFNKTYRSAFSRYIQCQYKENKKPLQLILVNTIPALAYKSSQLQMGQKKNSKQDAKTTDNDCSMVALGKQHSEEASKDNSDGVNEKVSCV
Sequence of KiSS-1 receptor (Homo sapiens) (Q969F8 whole entry, looked up): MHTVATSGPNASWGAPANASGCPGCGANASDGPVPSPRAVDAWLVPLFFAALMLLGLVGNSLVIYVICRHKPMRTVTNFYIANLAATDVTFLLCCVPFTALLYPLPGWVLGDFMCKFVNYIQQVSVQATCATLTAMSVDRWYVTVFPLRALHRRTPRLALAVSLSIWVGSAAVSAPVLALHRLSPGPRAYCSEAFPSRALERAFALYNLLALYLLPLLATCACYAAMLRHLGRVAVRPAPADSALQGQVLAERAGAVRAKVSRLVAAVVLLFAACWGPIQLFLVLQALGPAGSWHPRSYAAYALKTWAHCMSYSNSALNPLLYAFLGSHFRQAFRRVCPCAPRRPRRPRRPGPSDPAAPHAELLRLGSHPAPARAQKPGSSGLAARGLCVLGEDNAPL
Sequence of Gonadotropin-releasing hormone receptor (Homo sapiens) (P30968 whole entry, looked up): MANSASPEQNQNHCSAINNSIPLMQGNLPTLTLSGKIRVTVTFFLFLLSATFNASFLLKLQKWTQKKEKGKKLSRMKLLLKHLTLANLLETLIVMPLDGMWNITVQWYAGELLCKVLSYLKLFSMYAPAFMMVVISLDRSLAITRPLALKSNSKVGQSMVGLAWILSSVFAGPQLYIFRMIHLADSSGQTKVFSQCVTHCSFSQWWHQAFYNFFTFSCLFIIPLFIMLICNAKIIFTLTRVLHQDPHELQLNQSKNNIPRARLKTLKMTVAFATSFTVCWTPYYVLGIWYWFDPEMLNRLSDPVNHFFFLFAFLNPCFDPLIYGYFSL
Sequence of D(2) dopamine receptor (Homo sapiens) (P14416 whole entry, looked up): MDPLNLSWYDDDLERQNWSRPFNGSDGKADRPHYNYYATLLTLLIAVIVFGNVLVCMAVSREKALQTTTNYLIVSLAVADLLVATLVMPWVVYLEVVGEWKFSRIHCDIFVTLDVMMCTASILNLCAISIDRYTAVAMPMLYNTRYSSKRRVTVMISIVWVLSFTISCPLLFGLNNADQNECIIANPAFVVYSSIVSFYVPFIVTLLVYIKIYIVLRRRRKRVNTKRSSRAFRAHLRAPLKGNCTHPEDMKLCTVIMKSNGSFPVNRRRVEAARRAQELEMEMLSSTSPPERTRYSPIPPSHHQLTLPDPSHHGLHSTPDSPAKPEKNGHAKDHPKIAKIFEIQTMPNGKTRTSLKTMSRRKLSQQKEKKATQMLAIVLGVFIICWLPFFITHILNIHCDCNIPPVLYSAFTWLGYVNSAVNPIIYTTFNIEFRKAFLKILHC

Cc1ncsc1CCO
inactive: Potency [1] | Potency [2] | Potency [3] | Potency [4] | Potency [5] | Potency [6] | Potency [7] | Potency [8] | Potency [9] | Potency [10] | Potency [11] | Potency [12] | Potency [13] | Potency [14] | Potency [15] | Potency [16] | Potency [17] | Potency [18] | Potency [19] | Potency [20]

C[Si](C)=O
inactive: activity change, negative = cytotoxicity [1] 4.07% [at 8.39 µM] | activity, positive = activation [2] -5.78% [at 8.39 µM] | activity change [3] -0.63% [at 5.22 µM, active compounds read high] | activation [4] -1.56% [at 6.97 µM] | activation [5] 0.129% [at 5.23 µM] | activation [6] 3.5% [at 5.99 µM] | activation [7] 0.12% [at 5.99 µM] | activity change, negative = cytotoxicity [8] 7.59% [at 5.99 µM] | activity change, negative = cytotoxicity [9] 11.3% [at 5.99 µM] | activity change, negative = cytotoxicity [10] 1.47% [at 5.99 µM] | activation [11] -0.704% [at 5.99 µM] | activity, negative = inhibition [12] 1.83% [at 5.62 µM] | activation [13] 3.07% [at 7.02 µM] | activity, negative = inhibition [14] -3.21% [at 5.58 µM] | activation [15] 0.243% [at 6.97 µM] | activation [16] 0.463% [at 8.39 µM] | activity change, negative = inhibition [17] -3.7% [at 8.39 µM] | activity change, negative = inhibition [18] -1.43% [at 8.39 µM] | activation [19] 7.37% [at 8.39 µM] | activation [20] 4.84% [at 8.39 µM]

COCC(O)CO (stereo not given)
inactive: Potency [1] | Potency [2] | Potency [3] | Potency [4] | Potency [5] | Potency [6] | Potency [7] | Potency [8] | Potency [9] | Potency [10] | Potency [11] | Potency [12] | Potency [13] | Potency [14] | Potency [15] | Potency [16] | Potency [17] | Potency [18] | Potency [19] | Potency [20]

CCOCCOC(=O)/C=C/c1ccc(OC)cc1
inactive: Potency [1] | Potency [2] | Potency [3] | Potency [4] | Potency [5] | Potency [6] | Potency [7] | Potency [8] | Potency [9] | Potency [10] | Potency [11] | Potency [12] | Potency [13] | Potency [14] | Potency [15] | Potency [16] | Potency [17] | Potency [18] | Potency [19] | Potency [20]

CCCCCCCCSCC
inactive: Potency [1] | Potency [2] | Potency [3] | Potency [4] | Potency [5] | Potency [6] | Potency [7] | Potency [8] | Potency [9] | Potency [10] | Potency [11] | Potency [12] | Potency [13] | Potency [14] | Potency [15] | Potency [16] | Potency [17] | Potency [18] | Potency [19] | Potency [20]

Cn1c(=O)c2[nH]c(Br)nc2n(C)c1=O
inactive: Potency [1] | Potency [2] | Potency [3] | Potency [4] | Potency [5] | Potency [6] | Potency [7] | Potency [8] | Potency [9] | Potency [10] | Potency [11] | Potency [12] | Potency [13] | Potency [14] | Potency [15] | Potency [16] | Potency [17] | Potency [18] | Potency [19] | Potency [20]
